Experimental data taken from PubChem BioAssay (NCATS).
Inconclusive results are not listed. Entries that show only a call come without a potency. A number with no mark means an inactive call. Activity calls are given as the source filed them. Calls come from the whole dose curve; as a rule, active = well fitted curve in the direction sought with a large enough effect; inconclusive = small, poorly fitted or top-dose-only effect, or another doubt; inactive = no such curve, though single readings can be large; an effect the other way counts as inactive or inconclusive.

Assays:
[1] = target: Aldehyde dehydrogenase, mitochondrial (Homo sapiens) (UniProt P05091); assay: qHTS for Inhibitors of the Aldehyde Dehydrogenase Family (ALDH2) Primary screen (AID 2061308); note: nearly all actives have a fitted effect of over 55% in size
[2] = target: Retinaldehyde dehydrogenase 3 (Homo sapiens) (UniProt P47895); assay: qHTS for Inhibitors of the Aldehyde Dehydrogenase Family (ALDH1A3) Primary screen (AID 2061315)

SMILES	Potency [1]	Potency [2]	activity change, negative = inhibition [1]	activity change, negative = inhibition [2]
N#C[C@@H]1C[C@H](F)CN1C(=O)CNC1[C@H]2CN(C(=O)c3ccc(F)cc3)C[C@@H]12 (some centres undefined)	inactive	inactive		
C=CC1(C)CC(O)C(C(=C)C(=O)OC)C(O)C1C(=C)CO (centres undefined)	inactive	inactive		
CC1=CC(=O)CC(C)(C)C1CCC(C)O[C@@H]1O[C@H](CO[C@@H]2OC[C@@H](O)[C@H](O)[C@H]2O)[C@@H](O)[C@H](O)[C@H]1O (some centres undefined)	inactive	inactive		
C/C=C/C=C/C=C/C(=O)OC1C=C(C=O)C(O)(C(=O)O)C2(C)CCCC(C)(C)C12 (centres undefined)	inactive	inactive		
CC(=O)O[C@H]1CC(C)(C)CC2[C@@]13[C@H](O)C[C@]1(C)[C@@]2(CCC2[C@@]4(C)CC[C@H](O[C@@H]5OC[C@H](O[C@@H]6O[C@H](CO)[C@@H](O)[C@H](O)[C@H]6O[C@@H]6OC[C@@H](O)[C@H](O)[C@H]6O)[C@H](O)[C@H]5O[C@@H]5O[C@H](CO)[C@@H](O)[C@H](O)[C@H]5O)C(C)(C)C4CC[C@]21C)O[C@@H]3O (some centres undefined)	inactive	inactive		
O=C(Nc1c(-c2cccs2)nc2ccccn12)c1ccc(Cl)cc1	inactive	inactive		
Cc1cc(-c2ncc(-c3cccnc3)cc2/C=C/c2ccccc2)cnc1-c1cccnc1	inactive	inactive		
COc1cc(C2c3cc(O)c(OC)cc3CC(CO)C2CO)ccc1O (centres undefined)	inactive	inactive		
CCOC(=O)C1(CCOc2ccccc2)CCN(Cc2ccc(O)c(Cl)c2)CC1	inactive	inactive		
C=C(CC/C=C(\C)C(=O)O)C1(O)CC=C(C)CC1 (centres undefined)	inactive	inactive		
C=C(C(=O)O)C1CC2=C(C)CCCC2(C)C[C@@H]1O (some centres undefined)	inactive	inactive		
C[C@@H]1CC[C@]2(C(=O)O[C@@H]3O[C@H](CO[C@@H]4O[C@H](CO)[C@@H](O)[C@H](O)[C@H]4O)[C@@H](O)[C@H](O)[C@H]3O)CC[C@]3(C)C(=CCC4[C@@]5(C)CC[C@H](O)[C@](C)(C(=O)O)C5CC[C@]43C)[C@@H]2[C@]1(C)O (some centres undefined)	inactive	inactive		
CC(=O)OC1[C@H]2[C@@H](C[C@@H](C)[C@@H]3C=CC(=O)[C@@]13C)OC(=O)[C@@H]2C (some centres undefined)	inactive	inactive		
C[C@@H]1CCCN1CCc1cc2cc(-c3ccc(C#N)cc3)ccc2o1	inactive	inactive		
NC(=O)c1csc(C2OC(CO)C(O)C2O)n1 (centres undefined)	inactive	inactive		
CN1CCc2nc(C(=O)N[C@@H]3C[C@@H](C(=O)N(C)C)CC[C@@H]3NC(=O)C(=O)Nc3ccc(Cl)cn3)sc2C1	inactive	inactive		
Cc1cc2sc(NC(=O)Cc3ccccc3)nc2cc1Cl	inactive	inactive		
C=CCc1ccc(O[C@@H]2O[C@H](CO[C@@H]3O[C@H](CO)[C@@H](O)[C@H](O)[C@H]3O)[C@@H](O)[C@H](O)[C@H]2O)c(O)c1	inactive	inactive		
CC1(C)COC(=O)[C@@H]1O[C@@H]1O[C@H](CO)[C@@H](O)[C@H](O)[C@H]1O	inactive	inactive		
COC(=O)C1=COC(OC2OC(CO)C(O)C(O)C2O)C2C(C)C(OC(=O)/C=C/c3ccc(O)cc3)C(O)C12 (centres undefined)	inactive	inactive		
C=C(C=O)[C@]1(O)C[C@@]2(C)C(=CC1=O)C=C[C@H](OC(=O)/C=C/C=C/[C@H](C)CC)[C@@H]2C	inactive	inactive		
COc1cccc(NC[C@@H](O)Cn2c3ccc(Br)cc3c3cc(Br)ccc32)c1	inactive	inactive		
COc1cc(NS(=O)(=O)c2ccc(N)cc2)nc(C)n1	inactive	inactive		
C=C(C(=O)O[C@H]1C/C(C)=C/CC/C(CO)=C/[C@H]2OC(=O)C(=C)[C@H]12)C(O)CO (some centres undefined)	inactive	inactive		
CC(C)C(O)(CO)CCO[C@@H]1O[C@H](CO[C@H]2OC[C@](O)(CO)[C@H]2O)[C@@H](O)[C@H](O)[C@H]1O (some centres undefined)	inactive	inactive		
Cc1csc(NC(=O)c2ccc(COc3cccc(Cl)c3)o2)n1	inactive	inactive		
C[C@@H]1O[C@@H](O[C@H]2[C@H](OC(=O)[C@]34CCC(C)(C)C[C@H]3C3=CCC5[C@@]6(C)C[C@@H](O)[C@@H](O[C@@H]7O[C@H](CO)[C@@H](O)[C@H](O)[C@H]7O)[C@@](C)(CO)C6[C@H](O)C[C@@]5(C)[C@]3(C)CC4)OC[C@H](O)[C@@H]2O)[C@H](O)[C@H](O[C@@H]2OC[C@](O)(CO)[C@H]2O)[C@H]1O[C@@H]1OC[C@@H](O)[C@H](O[C@H]2O[C@H](C)[C@@H](O)[C@H](O)[C@@H]2O)[C@H]1O (some centres undefined)			9.79% [at 11.2 µM]	2.17% [at 11.2 µM]
